Experiment [1] has as its system Epidermal growth factor receptor (Homo sapiens), P00533 [T790M]. The note with it: at 1 µM.
For experiment [2], the system named is Epidermal growth factor receptor (Homo sapiens), P00533 [L858R,T790M]. The note with it: at 0.1 µM.
The test system is the same in experiment [3]. The note with it: at 1 µM.
In experiment [4] the target is Ephrin type-A receptor 2 (Homo sapiens) (UniProt P29317). The settings on record: at 0.1 µM.
For experiment [5] the target is unchanged. The note with it: at 1 µM.
The target in experiment [6] is T1, Ephrin type-A receptor 3 (Homo sapiens) (UniProt P29320).
T1 sequence (whole entry): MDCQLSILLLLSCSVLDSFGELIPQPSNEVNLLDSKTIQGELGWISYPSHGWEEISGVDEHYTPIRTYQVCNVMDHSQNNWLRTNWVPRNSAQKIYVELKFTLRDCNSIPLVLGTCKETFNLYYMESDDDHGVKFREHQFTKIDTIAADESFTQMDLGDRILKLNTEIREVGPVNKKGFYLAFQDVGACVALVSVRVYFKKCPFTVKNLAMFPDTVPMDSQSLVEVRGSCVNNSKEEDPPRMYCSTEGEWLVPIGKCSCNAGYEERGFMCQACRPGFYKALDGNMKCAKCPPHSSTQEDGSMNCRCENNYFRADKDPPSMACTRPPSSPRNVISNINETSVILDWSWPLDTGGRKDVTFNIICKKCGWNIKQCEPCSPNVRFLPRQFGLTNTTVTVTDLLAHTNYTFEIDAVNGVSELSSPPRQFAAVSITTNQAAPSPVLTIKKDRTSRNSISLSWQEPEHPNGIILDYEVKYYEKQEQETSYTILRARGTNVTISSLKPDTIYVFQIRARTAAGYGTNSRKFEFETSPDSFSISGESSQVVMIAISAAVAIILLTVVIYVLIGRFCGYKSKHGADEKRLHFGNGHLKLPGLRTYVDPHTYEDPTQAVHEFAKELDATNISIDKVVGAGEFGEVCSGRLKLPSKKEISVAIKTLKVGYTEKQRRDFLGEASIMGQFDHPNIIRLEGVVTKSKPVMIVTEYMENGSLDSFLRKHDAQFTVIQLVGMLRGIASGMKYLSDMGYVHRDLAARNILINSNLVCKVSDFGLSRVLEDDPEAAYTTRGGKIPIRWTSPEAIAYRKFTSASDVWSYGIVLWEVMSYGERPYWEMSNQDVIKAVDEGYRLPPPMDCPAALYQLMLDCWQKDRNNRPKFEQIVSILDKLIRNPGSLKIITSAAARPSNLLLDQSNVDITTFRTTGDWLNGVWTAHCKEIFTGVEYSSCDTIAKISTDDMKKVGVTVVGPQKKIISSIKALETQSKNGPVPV
The note with it: at 0.1 µM.

Experiment [7] has as its target T1, Ephrin type-A receptor 3 (Homo sapiens). The settings on record: at 1 µM.
Experiment [8] deals with Ephrin type-A receptor 4 (Homo sapiens) (UniProt P54764). The note with it: at 0.1 µM.
Experiment [9] has the same target. The settings on record: at 1 µM.
The target in experiment [10] is T2, Ephrin type-B receptor 2 (Homo sapiens) (UniProt P29323).
T2 sequence (whole entry): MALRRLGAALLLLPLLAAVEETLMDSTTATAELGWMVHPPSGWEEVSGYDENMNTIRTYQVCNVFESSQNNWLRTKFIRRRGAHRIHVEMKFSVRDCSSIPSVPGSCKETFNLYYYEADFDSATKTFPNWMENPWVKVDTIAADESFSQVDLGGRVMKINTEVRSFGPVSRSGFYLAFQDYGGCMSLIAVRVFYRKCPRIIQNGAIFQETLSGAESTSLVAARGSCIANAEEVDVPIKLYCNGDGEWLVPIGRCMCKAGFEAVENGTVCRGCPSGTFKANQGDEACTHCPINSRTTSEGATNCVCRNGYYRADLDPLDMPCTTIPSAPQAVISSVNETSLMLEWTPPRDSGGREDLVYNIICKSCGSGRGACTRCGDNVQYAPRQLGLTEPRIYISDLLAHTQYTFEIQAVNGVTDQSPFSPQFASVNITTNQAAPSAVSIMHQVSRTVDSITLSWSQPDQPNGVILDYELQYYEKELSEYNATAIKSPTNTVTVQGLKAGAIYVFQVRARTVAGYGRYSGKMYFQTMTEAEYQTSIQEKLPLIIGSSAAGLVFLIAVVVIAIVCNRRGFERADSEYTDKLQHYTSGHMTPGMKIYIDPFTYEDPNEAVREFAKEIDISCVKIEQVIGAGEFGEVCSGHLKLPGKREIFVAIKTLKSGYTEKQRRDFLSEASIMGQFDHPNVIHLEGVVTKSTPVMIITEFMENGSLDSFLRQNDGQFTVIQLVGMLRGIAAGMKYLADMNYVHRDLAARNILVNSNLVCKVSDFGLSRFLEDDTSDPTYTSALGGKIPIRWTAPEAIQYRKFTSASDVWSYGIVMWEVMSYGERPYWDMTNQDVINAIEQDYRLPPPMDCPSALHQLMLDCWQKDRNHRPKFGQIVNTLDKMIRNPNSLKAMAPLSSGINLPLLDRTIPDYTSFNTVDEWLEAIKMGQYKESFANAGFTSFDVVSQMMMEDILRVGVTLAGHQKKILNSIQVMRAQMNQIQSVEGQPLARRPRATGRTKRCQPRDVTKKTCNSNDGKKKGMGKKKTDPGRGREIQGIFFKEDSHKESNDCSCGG
The settings on record: at 0.1 µM.

Experiment [11] has as its target T2, Ephrin type-B receptor 2 (Homo sapiens). The settings on record: at 1 µM.
Experiment [12] deals with T3, Ephrin type-B receptor 3 (Homo sapiens) (UniProt P54753).
T3 sequence (whole entry): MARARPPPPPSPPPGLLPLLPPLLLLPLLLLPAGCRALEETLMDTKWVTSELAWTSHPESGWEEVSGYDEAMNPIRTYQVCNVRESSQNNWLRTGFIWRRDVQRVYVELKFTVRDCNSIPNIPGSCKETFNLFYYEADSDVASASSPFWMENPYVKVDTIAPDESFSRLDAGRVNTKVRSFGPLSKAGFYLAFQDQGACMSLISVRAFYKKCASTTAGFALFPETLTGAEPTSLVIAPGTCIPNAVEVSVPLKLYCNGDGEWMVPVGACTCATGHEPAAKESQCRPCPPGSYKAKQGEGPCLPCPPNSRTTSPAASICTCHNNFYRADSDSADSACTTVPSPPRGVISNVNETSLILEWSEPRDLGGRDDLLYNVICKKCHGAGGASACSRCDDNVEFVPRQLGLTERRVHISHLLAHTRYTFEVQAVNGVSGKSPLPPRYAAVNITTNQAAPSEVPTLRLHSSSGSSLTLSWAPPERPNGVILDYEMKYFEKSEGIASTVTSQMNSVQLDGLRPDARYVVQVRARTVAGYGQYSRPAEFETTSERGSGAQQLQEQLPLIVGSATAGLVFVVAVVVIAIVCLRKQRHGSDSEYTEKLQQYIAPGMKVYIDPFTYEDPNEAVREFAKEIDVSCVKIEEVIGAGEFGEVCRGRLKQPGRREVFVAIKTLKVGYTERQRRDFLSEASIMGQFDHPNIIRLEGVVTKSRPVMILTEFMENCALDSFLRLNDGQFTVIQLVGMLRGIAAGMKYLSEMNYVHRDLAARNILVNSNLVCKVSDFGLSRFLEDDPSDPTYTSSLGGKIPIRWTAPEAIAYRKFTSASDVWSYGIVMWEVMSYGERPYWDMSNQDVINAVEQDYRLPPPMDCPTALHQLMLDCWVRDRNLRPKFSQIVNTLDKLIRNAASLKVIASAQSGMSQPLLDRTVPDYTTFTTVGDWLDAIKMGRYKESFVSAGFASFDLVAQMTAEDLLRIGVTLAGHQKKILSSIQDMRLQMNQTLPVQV
The settings on record: at 0.1 µM.

Experiment [13] concerns the target T3, Ephrin type-B receptor 3 (Homo sapiens). The settings on record: at 1 µM.
Experiment [14] deals with T4, Ephrin type-B receptor 4 (Homo sapiens) (UniProt P54760).
T4 sequence (whole entry): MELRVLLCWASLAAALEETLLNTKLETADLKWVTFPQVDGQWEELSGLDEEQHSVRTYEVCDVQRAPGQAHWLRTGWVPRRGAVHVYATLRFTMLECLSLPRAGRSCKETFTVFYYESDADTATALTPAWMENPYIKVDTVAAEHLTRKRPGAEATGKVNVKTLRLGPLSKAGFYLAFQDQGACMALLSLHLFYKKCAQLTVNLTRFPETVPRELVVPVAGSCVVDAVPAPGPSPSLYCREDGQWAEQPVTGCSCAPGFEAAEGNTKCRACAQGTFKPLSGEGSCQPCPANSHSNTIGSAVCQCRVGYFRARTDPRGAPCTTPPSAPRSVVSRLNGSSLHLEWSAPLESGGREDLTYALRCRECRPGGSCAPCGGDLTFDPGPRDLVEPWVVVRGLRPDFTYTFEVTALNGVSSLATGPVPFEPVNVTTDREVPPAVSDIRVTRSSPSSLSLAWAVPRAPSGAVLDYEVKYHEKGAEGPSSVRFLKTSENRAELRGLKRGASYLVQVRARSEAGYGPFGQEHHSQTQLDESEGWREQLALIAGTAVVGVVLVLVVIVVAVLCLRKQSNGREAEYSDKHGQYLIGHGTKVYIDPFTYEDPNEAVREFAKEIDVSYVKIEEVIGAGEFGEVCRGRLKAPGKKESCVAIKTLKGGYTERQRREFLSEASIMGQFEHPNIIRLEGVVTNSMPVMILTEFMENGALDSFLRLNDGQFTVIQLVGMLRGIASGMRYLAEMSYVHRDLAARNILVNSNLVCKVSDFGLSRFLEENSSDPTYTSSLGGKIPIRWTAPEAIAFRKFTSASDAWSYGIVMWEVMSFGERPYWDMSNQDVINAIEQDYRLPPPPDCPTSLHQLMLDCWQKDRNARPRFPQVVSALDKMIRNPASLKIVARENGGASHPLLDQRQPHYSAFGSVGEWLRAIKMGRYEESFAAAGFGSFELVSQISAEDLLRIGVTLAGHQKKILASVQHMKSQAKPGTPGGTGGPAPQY
The note with it: at 0.1 µM.

The target of experiment [15] is T4, Ephrin type-B receptor 4 (Homo sapiens). The settings on record: at 1 µM.
Experiment [16] has as its target Receptor tyrosine-protein kinase erbB-2 (Homo sapiens) (UniProt P04626). The note with it: at 0.1 µM.
The target is the same in experiment [17]. The settings on record: at 1 µM.
For experiment [18], the target named is Receptor tyrosine-protein kinase erbB-4 (Homo sapiens) (UniProt Q15303). The settings on record: at 0.1 µM.
The target is the same in experiment [19]. The note with it: at 1 µM.
In experiment [20] the target is Tyrosine-protein kinase Fer (Homo sapiens) (UniProt P16591). The settings on record: at 0.1 µM.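 Also: reported figures are averaged percent inhibition of FER.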

By inhibition is commonly meant the change of the read-out against control, counted positive when it falls.

Chain of Tyrosine-protein kinase Fer (Homo sapiens) (P16591 whole entry, looked up): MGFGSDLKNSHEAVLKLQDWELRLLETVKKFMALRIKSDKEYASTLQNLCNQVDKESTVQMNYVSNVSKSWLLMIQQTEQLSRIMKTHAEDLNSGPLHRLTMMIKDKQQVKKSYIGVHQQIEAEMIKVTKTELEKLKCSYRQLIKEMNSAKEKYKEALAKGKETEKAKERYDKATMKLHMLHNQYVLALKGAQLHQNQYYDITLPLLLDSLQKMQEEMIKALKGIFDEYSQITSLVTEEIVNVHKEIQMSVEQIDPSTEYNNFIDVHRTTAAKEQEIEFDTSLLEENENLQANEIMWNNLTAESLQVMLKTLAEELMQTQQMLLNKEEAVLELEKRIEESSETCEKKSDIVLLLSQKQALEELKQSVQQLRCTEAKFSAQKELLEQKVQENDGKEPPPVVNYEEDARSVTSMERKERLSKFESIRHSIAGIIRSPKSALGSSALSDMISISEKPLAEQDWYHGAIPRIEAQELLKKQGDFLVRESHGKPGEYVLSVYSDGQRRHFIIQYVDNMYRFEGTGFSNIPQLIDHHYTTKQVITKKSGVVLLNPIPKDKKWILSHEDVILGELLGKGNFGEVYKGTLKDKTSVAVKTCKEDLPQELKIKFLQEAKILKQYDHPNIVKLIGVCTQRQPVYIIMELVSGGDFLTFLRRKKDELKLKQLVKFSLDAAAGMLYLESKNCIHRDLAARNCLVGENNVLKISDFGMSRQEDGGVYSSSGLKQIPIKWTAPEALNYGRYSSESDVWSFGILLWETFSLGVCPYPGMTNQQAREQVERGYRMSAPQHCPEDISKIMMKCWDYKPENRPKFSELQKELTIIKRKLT
Chain of Ephrin type-A receptor 4 (Homo sapiens) (P54764 whole entry): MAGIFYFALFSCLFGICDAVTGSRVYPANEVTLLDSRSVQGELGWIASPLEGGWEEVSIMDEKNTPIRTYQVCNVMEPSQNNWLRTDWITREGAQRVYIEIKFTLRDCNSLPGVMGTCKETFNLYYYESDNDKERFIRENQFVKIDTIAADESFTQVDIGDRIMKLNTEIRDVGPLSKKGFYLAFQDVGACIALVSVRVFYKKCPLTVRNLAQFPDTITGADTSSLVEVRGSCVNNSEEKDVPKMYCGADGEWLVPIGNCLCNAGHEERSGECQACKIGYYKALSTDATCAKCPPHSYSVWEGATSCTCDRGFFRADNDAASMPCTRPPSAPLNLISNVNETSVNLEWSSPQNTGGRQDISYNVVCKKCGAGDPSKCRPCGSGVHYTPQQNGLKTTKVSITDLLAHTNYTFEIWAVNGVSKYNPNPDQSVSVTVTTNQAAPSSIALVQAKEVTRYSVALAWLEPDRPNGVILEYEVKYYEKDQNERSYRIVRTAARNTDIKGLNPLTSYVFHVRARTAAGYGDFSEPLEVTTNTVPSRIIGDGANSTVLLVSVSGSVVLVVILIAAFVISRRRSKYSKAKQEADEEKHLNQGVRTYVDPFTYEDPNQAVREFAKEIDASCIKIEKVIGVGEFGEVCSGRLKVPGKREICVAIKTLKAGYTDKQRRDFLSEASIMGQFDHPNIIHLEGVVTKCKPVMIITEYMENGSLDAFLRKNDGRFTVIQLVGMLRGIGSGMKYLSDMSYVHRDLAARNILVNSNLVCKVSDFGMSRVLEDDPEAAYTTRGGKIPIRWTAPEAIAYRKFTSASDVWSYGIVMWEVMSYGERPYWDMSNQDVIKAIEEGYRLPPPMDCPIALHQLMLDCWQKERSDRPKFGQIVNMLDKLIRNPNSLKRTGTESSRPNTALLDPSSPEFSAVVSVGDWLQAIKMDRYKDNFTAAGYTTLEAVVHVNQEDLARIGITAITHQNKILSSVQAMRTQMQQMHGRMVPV
Chain of Receptor tyrosine-protein kinase erbB-2 (Homo sapiens) (P04626 whole entry): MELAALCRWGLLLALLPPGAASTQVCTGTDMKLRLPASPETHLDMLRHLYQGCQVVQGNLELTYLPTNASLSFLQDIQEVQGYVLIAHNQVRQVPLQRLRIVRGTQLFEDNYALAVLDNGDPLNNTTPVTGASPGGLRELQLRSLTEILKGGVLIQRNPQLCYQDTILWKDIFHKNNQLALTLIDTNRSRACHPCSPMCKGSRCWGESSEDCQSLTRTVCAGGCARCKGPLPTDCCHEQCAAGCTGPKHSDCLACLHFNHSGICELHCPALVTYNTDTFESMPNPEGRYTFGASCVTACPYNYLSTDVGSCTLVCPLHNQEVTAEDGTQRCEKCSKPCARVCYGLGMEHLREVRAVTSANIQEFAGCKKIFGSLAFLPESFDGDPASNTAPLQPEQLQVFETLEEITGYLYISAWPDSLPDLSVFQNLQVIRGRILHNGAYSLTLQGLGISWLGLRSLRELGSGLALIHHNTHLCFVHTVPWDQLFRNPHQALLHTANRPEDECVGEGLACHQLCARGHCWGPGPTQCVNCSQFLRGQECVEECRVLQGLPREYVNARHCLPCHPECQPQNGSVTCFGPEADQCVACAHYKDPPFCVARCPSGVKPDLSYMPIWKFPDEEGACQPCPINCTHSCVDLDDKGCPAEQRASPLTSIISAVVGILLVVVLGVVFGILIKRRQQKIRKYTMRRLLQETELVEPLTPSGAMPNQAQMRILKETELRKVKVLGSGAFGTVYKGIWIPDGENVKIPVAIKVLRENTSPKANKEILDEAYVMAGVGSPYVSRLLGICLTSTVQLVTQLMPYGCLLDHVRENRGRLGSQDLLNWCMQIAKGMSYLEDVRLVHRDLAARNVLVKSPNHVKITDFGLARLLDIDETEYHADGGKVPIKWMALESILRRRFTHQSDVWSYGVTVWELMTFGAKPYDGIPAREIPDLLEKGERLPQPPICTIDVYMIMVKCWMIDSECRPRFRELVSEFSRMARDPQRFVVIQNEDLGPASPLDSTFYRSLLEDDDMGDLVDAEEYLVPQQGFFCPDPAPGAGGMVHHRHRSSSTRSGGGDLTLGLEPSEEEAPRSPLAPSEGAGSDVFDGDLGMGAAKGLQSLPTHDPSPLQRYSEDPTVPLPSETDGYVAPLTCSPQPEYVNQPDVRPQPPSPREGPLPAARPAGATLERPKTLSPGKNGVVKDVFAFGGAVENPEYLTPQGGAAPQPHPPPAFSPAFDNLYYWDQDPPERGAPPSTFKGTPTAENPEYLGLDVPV
Chain of Receptor tyrosine-protein kinase erbB-4 (Homo sapiens) (Q15303 whole entry): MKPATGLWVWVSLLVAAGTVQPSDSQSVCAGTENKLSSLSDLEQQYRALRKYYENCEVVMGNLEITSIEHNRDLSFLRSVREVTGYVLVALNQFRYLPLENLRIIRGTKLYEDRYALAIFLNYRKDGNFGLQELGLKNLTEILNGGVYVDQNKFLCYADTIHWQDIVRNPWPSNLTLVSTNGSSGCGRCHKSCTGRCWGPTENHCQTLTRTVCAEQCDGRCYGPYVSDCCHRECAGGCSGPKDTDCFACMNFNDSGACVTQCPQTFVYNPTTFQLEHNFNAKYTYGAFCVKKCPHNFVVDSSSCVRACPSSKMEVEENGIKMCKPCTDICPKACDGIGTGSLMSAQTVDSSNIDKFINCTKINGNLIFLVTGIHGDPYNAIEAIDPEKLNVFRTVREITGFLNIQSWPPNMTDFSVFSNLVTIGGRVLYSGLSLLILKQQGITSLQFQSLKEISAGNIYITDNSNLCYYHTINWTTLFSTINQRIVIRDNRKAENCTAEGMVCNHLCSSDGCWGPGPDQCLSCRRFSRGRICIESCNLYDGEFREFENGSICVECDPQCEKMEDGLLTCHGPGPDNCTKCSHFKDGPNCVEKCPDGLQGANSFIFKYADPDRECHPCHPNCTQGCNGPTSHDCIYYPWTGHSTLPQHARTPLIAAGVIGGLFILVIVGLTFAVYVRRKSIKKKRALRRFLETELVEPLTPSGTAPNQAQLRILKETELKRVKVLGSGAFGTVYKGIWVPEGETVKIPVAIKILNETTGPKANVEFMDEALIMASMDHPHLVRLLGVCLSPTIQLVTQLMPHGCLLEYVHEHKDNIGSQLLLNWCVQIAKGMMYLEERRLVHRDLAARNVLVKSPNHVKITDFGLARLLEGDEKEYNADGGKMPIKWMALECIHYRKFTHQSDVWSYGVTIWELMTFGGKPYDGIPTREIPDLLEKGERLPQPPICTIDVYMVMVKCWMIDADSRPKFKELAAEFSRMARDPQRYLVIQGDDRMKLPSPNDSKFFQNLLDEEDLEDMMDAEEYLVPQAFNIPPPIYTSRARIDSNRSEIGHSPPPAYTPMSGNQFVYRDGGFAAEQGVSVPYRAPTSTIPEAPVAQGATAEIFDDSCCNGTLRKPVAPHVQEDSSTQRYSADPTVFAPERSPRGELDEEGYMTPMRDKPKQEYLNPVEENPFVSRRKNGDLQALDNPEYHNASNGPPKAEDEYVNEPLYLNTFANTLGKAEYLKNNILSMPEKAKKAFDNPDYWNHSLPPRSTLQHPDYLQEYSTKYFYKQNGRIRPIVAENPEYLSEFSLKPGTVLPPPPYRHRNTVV

For the compound `Clc1ccc(-c2nn3ncccc3c2-c2ccnc(Nc3ccccc3)n2)cc1`, the inhibition in experiment [1] is 14.4%; in experiment [2], 9.72%; in experiment [3] it was 53.3%; in experiment [4], -1.33%; in experiment [5], 2.12%; in experiment [6], 1.69%. Further, the inhibition was found to be 7.97% in experiment [7]; 3.45% in [8]; 23.3% in [9]; 8.11% in [10]; 55.4% in experiment [11]; 4.87% in experiment [12]. Moreover, the inhibition is 5.92% in experiment [13]; 6.02% in [14]; 37.2% in experiment [15]; -4.83% in [16]; 6.14% in experiment [17]; 27.9% in experiment [18]. In addition, the inhibition in [19] amounted to 69.5%; in experiment [20], 1.86%.

`CC1=C(C(=O)Nc2cc(Cl)c3[nH]ncc3c2)C(c2ccc(C(F)(F)F)cc2)CC(=O)N1` (stereo not given): the inhibition is 4.57% in [1]; 1.19% in [2]; 1.94% in experiment [3]; -2.83% in experiment [4]; -2.1% in [5]; 2.24% in experiment [6]. For the same compound, the inhibition in experiment [7] stood at 2.48%; in experiment [8], 8.02%; in [9], 6.71%; in experiment [10], 1.63%; in experiment [11], 6.01%; in [12] it was 5.62%. In addition, the inhibition in [13] is 2.94%; in experiment [14], -1.21%; in [15] it was 0.29%; in experiment [16], 2.74%; in experiment [17], 1.78%; in experiment [18] it was 11.9%. Further, the inhibition was determined as 31.2% in [19] and 4.27% in experiment [20].

Take `COc1cccc(-n2ncc3c(N/N=C/c4ccc(F)cc4)ncnc32)c1`: the inhibition in [1] turned out to be 3.89%; in experiment [2], 1.74%; in experiment [3] it was 1.29%; in experiment [4] it was 4.28%; in experiment [5], 5.62%; in experiment [6] it was 4.05%. In addition, the inhibition was 4.06% in experiment [7]; 7.96% in [8]; 15.7% in experiment [9]; 5.53% in experiment [10]; 11.3% in experiment [11]; 4.19% in [12]. Moreover, the inhibition in experiment [13] came out at 3.79%; in [14] it was 1.79%; in experiment [15], 3.45%; in experiment [16] it was 2.86%; in experiment [17], 4.41%; in experiment [18], 10.8%. The inhibition in [19] is 11.2%; in experiment [20], 2.73%.

For the origin of these results see ChEMBL document CHEMBL1961873, “Compounds: GSK PKIS; Assays: Nanosyn kinase panel” (2012).
